The list is not random: actives were taken first. Their share in the collection is about 1.2%.
ASM inhibitor – human S-ASM enzyme inhibition; Potency, µM (top dose mostly 57.5 µM), actives largely listed as inhibitors; P17405; 340,000 tested, 0.006% active; AID 504937; placental ASM, HMU-PC fluorogenic substrate, 60 min
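Fluorescence read-out (Ex 386 nm, Em 447 nm) after stopping the reaction at pH 10. Enzyme: ASM from human placenta; substrate HMU-PC0, 9 uM final; 60 min, 37 °C. Compound preincubation 10 min, ambient temperature.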
KCNH2 3.1 block – blocks the human KCNH2 3.1 channel isoform; U2OS KCNH2 3.1, thallium flux FluxOr; active compounds read low; activity change, % (tested at about 1.8 µM); 340,000 tested, 0.95% active;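 active = maximum activity change below -70%; inconclusive = maximum activity change from -70% to -50%; inactive = maximum activity change above -50%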;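 also: thallium influx rate constant from kinetic fluorescence after stimulation buffer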
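U2OS cells transduced with KCNH2 3.1 mutant virus (1.77 x 10^8 /mL, 4 h), plated overnight at 37 C, loaded 45 min with FluxOr dye plus Red40 quencher. Thallium flux rate constant from kinetic reads after stimulation buffer, normalised to controls.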
hERG WT inh – blocks the wildtype human KCNH2 potassium channel. U2OS, BacMam KCNH2, thallium flux FluxOr; active compounds read low. activity change, % at 1.84 µM. 340,000 tested, 0.37% active. AID 720551;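 active = maximum activity change below -70%; inconclusive = maximum activity change between -70% and -50%; inactive = maximum activity change above -50%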
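U2OS cells transduced with wild-type KCNH2 virus are loaded with FluxOr dye for 45 min, and thallium flux is measured in kinetic reads before and after stimulation buffer. Rate constants are normalized to DMSO controls.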
mIDH1 inhibitor – blocks human mutant IDH1 R132H enzyme. Potency, µM (top dose mostly 76.6 µM), most hits filed as inhibitors. O75874. IDH1-R132H enzyme, NADPH consumption, diaphorase/resazurin fluorescence. 390,000 tested, 0.093% active; also: nearly all actives have a fitted effect of over 65% in size
Target sequence (O75874 whole entry R132H, stated change not applied): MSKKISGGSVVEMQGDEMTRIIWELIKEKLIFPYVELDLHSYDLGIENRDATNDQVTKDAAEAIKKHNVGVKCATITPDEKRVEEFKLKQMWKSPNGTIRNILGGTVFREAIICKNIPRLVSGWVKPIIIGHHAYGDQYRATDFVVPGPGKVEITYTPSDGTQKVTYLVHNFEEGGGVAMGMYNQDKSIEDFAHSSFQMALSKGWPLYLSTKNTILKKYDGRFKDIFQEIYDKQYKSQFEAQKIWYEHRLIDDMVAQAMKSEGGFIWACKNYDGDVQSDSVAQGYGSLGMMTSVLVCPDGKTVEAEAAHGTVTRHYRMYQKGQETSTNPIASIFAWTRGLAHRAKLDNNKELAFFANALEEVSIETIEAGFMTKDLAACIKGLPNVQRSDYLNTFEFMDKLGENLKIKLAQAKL
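IDH1-R132H (0.5 ug/mL dispensed) in pH 7.5 Tris buffer was preincubated 30 min with compound, then given a substrate mix of 0.016 mM NADPH and 2 mM alpha-KG for 80 min at room temperature; remaining NADPH was read by diaphorase/resazurin fluorescence.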
Apoferritin bind – binds horse apoferritin like a general anesthetic | P02791 | 350,000 tested, 0.074% active | apoferritin/1-aminoanthracene competitive binding, fluorescence | Potency, µM (series often up to 77.5 µM), usual class: inhibitors; also: nearly all actives have a fitted effect of over 20% in size
Target sequence (P02791 2-175 limits assumed): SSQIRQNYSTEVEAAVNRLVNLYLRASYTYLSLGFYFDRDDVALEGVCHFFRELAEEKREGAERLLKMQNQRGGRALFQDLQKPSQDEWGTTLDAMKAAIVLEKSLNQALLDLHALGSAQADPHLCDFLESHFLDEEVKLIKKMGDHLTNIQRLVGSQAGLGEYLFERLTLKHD
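Read-out: endpoint 1-AMA fluorescence, excitation 380 nm and emission 535 nm, after compounds sit 10 min at room temperature with 10 uM horse-spleen apoferritin in 50% saturated 1-AMA/PBS. Values come from four-parameter Hill fits.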
A number is an active result; . = inactive; ? = inconclusive; / = no result given; ! = not confirmed by another sample; [ ] = remark or other dose. Unless noted, calls follow the shape of the dose curve; as a rule, active = well fitted inhibition curve with a large enough effect; inconclusive = small, poorly fitted or top-dose-only effect; inactive = no such curve, though single readings can be large or run the other way.

SMILES	ASM inhibitor	KCNH2 3.1 block	hERG WT inh	mIDH1 inhibitor	Apoferritin bind
COc1cccc(CNC(=O)Cn2nc(-c3ccc(Cl)cc3)ccc2=O)c1	.	.	.	.	6.3µM!
c1ccc(CSc2nc3ncncc3[nH]2)cc1	.	.	.	.	.
O=C(NC1CCCCC1)C(c1ccncc1)N(C(=O)Cc1cccs1)c1ccccc1 (centres undefined)	.	.	.	.	.
NS(=O)(=O)c1ccc(CCNCc2cc(Br)ccc2OCc2ccccc2)cc1	.	-70	.	.	.
Cn1c(SCC(=O)Nc2ccccc2Oc2ccccc2)nnc1C1CC1	.	.	-110	.	/
O=C(NC1CC2CCCC(C1)N2Cc1ccccc1)c1ccc([N+](=O)[O-])cc1 (centres undefined)	.	-80	.	.	.
O=C(/C=C/c1ccc(Cl)cc1Cl)NC(=S)Nc1ccc(CN2CCOCC2)cc1	.	.	.	.	.
CCCNC(=O)c1ccc(N2CCC3(CC2)CC(c2cccc(Br)c2)=NO3)c(NC(=O)c2ccc(Br)cc2)c1	.	-111	-83	.	/
COc1cccc(C(C(=O)NC2CCCCC2)N(C(=O)c2ccccn2)c2cccnc2)c1 (centres undefined)	.	.	.	.	.
Cc1c(NS(=O)(=O)c2ccccc2F)c(=O)n(-c2ccccc2)n1C	.	.	.	.	.
CCCc1cc(=O)oc2cc(OCc3cc(OC)c(OC)c(OC)c3)c(Cl)cc12	.	.	.	.	.
CN(C)c1oc(/C=C/c2ccccc2)nc1C#N	.	.	-262	.	.
CCCNC(=O)c1ccc(N2CCC3(CC2)CC(c2ccccc2)=NO3)c(NC(=O)c2ccco2)c1	?	.	?	.	.
N=c1c2c(-c3ccccc3)c(-c3ccccc3)n(Cc3ccco3)c2ncn1CCCn1ccnc1	.	-71.4	.	.	?
C=C(C)C1CC=C(C)/C(=N/NC(=O)c2ccc(NC(=O)CCC)cc2)C1 (centres undefined)	.	-87	.	.	.
CC(=O)Nc1ccc(S(=O)(=O)NCCOc2ccc(Cl)cc2C)cc1	.	-190	-120	.	.
COc1ccc(-c2cc3ccc(O)c(CN4CCC(C)CC4)c3oc2=O)cc1	/	/	/	.	.
CC(=O)N1CCc2c(sc3c2c(=O)n(-c2cc(Cl)ccc2C)c(=O)n3C)C1	/	/	/	.	.
O=C(NCCc1c[nH]c2ccccc12)C1CCN(S(=O)(=O)c2ccccc2)CC1	.	.	.	.	.
O=C(OCc1ccc(F)cc1)c1cc(S(=O)(=O)N2CCCCC2)ccc1N1CCOCC1	/	.	.	.	/
Cc1c(NC(=O)c2cc([N+](=O)[O-])ccc2N2CCOCC2)cccc1-c1nc2ccccc2o1	/	/	/	.	.
Cc1ccc(C2CC(c3ccco3)n3ncnc3N2)cc1 (centres undefined)	.	.	.	.	.
COc1ccc(CCNC(=O)Cc2ccc(OCc3ccccc3)c(OC)c2[N+](=O)[O-])cc1OCc1ccccc1	.	.	.	.	35µM
COc1ccc(O[C@H]2C=C[C@@H](c3ccccc3)O[C@H]2COC(=O)N2CCCCC2)cc1	/	/	/	/	.[15.3 µM]
CN1CCC(=O)N([C@H](CSc2ccccc2)c2ccccc2)CC1	.	-124	.	.	.
SMILES	ASM inhibitor	KCNH2 3.1 block	hERG WT inh	mIDH1 inhibitor	Apoferritin bind
C=Cc1ccc(Cn2nc(-c3ccc(C)cc3)ccc2=O)cc1	?	.	.	.	16µM
COCCCN1C(=O)c2[nH]nc(-c3ccccc3O)c2C1c1ccc(Cl)cc1 (centres undefined)	.	.	.	.	.
CCc1nnc(NC(=O)c2cc(-c3ccco3)nc3ccccc23)s1	.	.	.	.	.
O=C(c1cccn2c(=O)c3cc(Cl)ccc3nc12)N1CCN(Cc2ccc3c(c2)OCO3)CC1	.	-83	.	.	.
CCCCCCOC(=O)C(C#N)c1nc2ccccc2nc1N1CCN(C)CC1 (centres undefined)	.	-71	.	.	?
Cc1cccc(NC(=O)CCN2CCN(C/C=C/c3ccccc3)CC2)c1	.	-90.6	.	.	.
COC(=O)[C@@]12CCCN1[C@H](c1ccc(-c3cccc(Cl)c3)c(OC)c1)[C@H]1C(=O)N(C)C(=O)[C@H]12	.	-100	.	.	/
COc1ccc(-c2noc(CCC(=O)NCCCN3CCC(Cc4ccccc4)CC3)n2)cc1	.	-103	?	.	.
COc1ccc(C(=C2C(=O)Nc3ccccc32)c2ccc(OC)cc2)cc1	/	/	/	/	.
COc1ccc(S(=O)(=O)NCc2ccc3c(c2)CCN3C(C)=O)cc1OC	/	/	/	.	.
Cc1cccc(C)c1NC(=O)CCCn1c(=O)c2cccn2c2ccccc21	/	/	/	.	.
Cc1ccc(C)c(NC(=O)C(c2ccccc2)N2CCN(CC(=O)N3CCOCC3)CC2)c1 (centres undefined)	.	-89	.	.	/
O=C(NCCCN1CCOCC1)NC12CC3CC(CC(C3)C1)C2	.	.	.	.	.
Cc1ccccc1NC(=O)CCN1CCN(C/C=C/c2ccccc2)CC1	.	-84.8	.	.	.
S=c1[nH]nc(-c2ccccc2)n1/N=C/c1cccc(Br)c1	.	-93	.	.	.
COc1ccc(-c2nc3c(c(=O)[nH]c(=O)n3Cc3ccccc3)n2CCO)cc1	.	.	.	.	.
COc1cccc(-c2ccc(NC(=O)C3CCCN(CCCn4cccn4)C3)cc2)c1 (centres undefined)	/	-84	.	.	?
Cc1ccc(NC(=O)c2sc3nc(C)nc(N4CCN(c5ccccn5)CC4)c3c2C)c(C)c1	.	-70	.	.	.
COC(=O)/C=C/C1c2ccccc2C(OC)C1C (centres undefined)	/	/	/	/	.[15.3 µM]
C=CC[C@@H]1C=C[C@@H](O/N=C(/C)CCC(=O)OC[C@@H]2O[C@H](c3ccccc3)C=C[C@@H]2Oc2ccc(OC)cc2)[C@@H](CO)O1	/	/	/	/	.[15.3 µM]
Cc1ccc(-n2c3nc(=O)[nH]c(=O)c-3cc3c(C)nn(-c4ccccc4)c32)c(C)c1	.	-149	-151	.	.
CCOC(=O)c1cccc(NC(=O)NCCc2c(C)nn(C)c2C)c1	/	/	/	.	.
Cc1ccccc1NC(=O)Cn1c(=O)n(CCC(=O)N2CCc3ccccc3C2)c(=O)c2ccccc21	/	/	/	.	.
O=C(O)c1ccc(S(=O)(=O)N[C@H](Cc2ccc([N+](=O)[O-])cc2)C(=O)O)cc1	/	/	/	/	.
O=C(Cn1nnc(-c2ccccc2F)n1)N1CCCCC1	.	-134	.	.	.
CN(CC1CCN(CCc2cccc(C(F)(F)F)c2)CC1)C(=O)c1ccc(F)cc1	.	-79	?	.	.
C=CCN1C(=O)c2ccc(C(=O)N(CC(C)C)c3c(N)n(CCCC)c(=O)[nH]c3=O)cc2C1=O	.	-147	.	.	/
O=C(NCc1ccncc1)/C(=C\c1ccc(F)cc1)NC(=O)c1ccccc1	.	?	.	.	.
Cc1cc(NC(=O)CCN2CCN(C/C=C/c3ccccc3)CC2)ccc1Br	.	-107.8	.	.	.
O=c1c(-c2ccccc2)c(O)c2ccccc2n1-c1ccccc1	.	-71.6	.	.	.
